Test results from PubChem BioAssay (NCATS).
Inconclusive results are not listed. Active and inactive are the calls of the source. Calls come from the whole dose curve; as a rule, active = well fitted curve in the direction sought with a large enough effect; inconclusive = small, poorly fitted or top-dose-only effect, or another doubt; inactive = no such curve, though single readings can be large; an effect the other way counts as inactive or inconclusive.

Columns and labels:
[1] = Quantitative highthroughput screen to assess conditional lethalithy of NOMO1 cells grown in RPMI1640 with untreated serum (RPMI+s) (AID 1963876); details: NOMO1 AML cells in RPMI+serum, CellTiter-Glo viability, 48 h; series mostly up to 45.8 µM; note: nearly all actives have a fitted effect of over 35% in size;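 for viability: 100% = DMSO wells and 0% = empty wells without cells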
How it was run: (§1)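 Each medium arm—HPLM with 10% dialyzed FBS, or RPMI1640 with 5 mM glucose and 10% untreated or dialyzed FBS—was screened against an 11-point, 3-fold compound titration for 48 h at 37 °C, with CellTiter-Glo luminescence as endpoint.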

[2] = Quantitative highthroughput screen to assess conditional lethalithy of NOMO1 cells grown in RPMI1640 with dialyzed fetal bovine serum (RPMI+ds) (AID 1963877); details: NOMO1 in RPMI+dialyzed FBS viability, ATP luminescence, 48 h; series mostly up to 45.8 µM; note: nearly all actives have a fitted effect of over 30% in size;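 for viability: 100% = DMSO control wells and 0% = empty wells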
How it was run: as §1

[3] = Quantitative highthroughput screen to assess conditional lethalithy of P12 Ichikawa cells grown in Human Plasma-Like Medium with dialyzed fetal bovine serum (HPLM+ds) (AID 1963879); details: ATP luminescence, 48 h; Potency: viability; series mostly up to 45.8 µM; note: nearly all actives have a fitted effect of over 35% in size
How it was run: as §1

[4] = Quantitative highthroughput screen to assess conditional lethalithy of P12 Ichikawa cells grown in RPMI1640 with untreated serum (RPMI+s) (AID 1963881); details: ATP luminescence, 48 h; Potency: viability; series mostly up to 45.8 µM; note: nearly all actives have a fitted effect of over 35% in size;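 for viability: 100% = DMSO wells and 0% = empty wells without cells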
How it was run: as §1

[5] = Quantitative highthroughput screen to assess conditional lethalithy of SEM cells grown in Human Plasma-Like Medium with dialyzed fetal bovine serum (HPLM+ds) (AID 1963882); details: SEM B-ALL cells in HPLM+ds, CellTiter-Glo viability, 48 h; series mostly up to 45.8 µM; note: nearly all actives have a fitted effect of over 35% in size
How it was run: as §1

[6] = Quantitative highthroughput screen to assess conditional lethalithy of P12 Ichikawa cells grown in RPMI1640 with dialyzed fetal bovine serum (RPMI+ds) (AID 1963880); details: ATP luminescence, 48 h; Potency: P12-Ichikawa viability; series mostly up to 45.8 µM; note: nearly all actives have a fitted effect of over 35% in size;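 for viability: 100% = DMSO wells and 0% = empty wells on each plate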
How it was run: as §1

[7] = Quantitative highthroughput screen to assess conditional lethalithy of SEM cells grown in RPMI1640 with unreated serum (RPMI+s) (AID 1963883); details: SEM B-ALL cells, CellTiter-Glo viability, 48 h; series mostly up to 45.8 µM; note: nearly all actives have a fitted effect of over 35% in size;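 for viability: 100% = DMSO wells and 0% = empty wells without cells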
How it was run: as §1

[8] = Quantitative highthroughput screen to assess conditional lethalithy of SEM cells grown in RPMI1640 with dialyzed fetal bovine serum (RPMI+ds) (AID 1963884); details: SEM B-ALL cells, RPMI+dialyzed FBS, CellTiter-Glo viability, 48 h; series mostly up to 45.8 µM; note: nearly all actives have a fitted effect of over 35% in size;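 for viability: 100% = DMSO control wells and 0% = empty wells without cells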
How it was run: as §1

[9] = Cellular viability qHTS for adrenocortical cancer (ACC) cell line SW-13 (AID 1963989); details: SW-13 ACC cells viability, CellTiter-Glo, 48 h; activity (max response): hits give low values; note: nearly all actives have a fitted effect of over 65% in size;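 for activity (max response): cells grown in serum-free medium with ITS supplement; % is set by controls: 0 for no effect and ±100 for the full control effect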
How it was run: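 Luminescent ATP read-out (CellTiter-Glo, 20 min at room temperature) measured metabolically competent SW-13 cells after 48 h compound treatment. Final concentrations spanned up to 46 uM; bortezomib served as positive control.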

[10] = Cellular viability qHTS for adrenocortical cancer (ACC) cell line NCI-H295R (AID 1963990); details: CellTiter-Glo ATP luminescence, 48 h; series mostly up to 46.1 µM; note: nearly all actives have a fitted effect of over 60% in size
How it was run: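 IC50 and maximal efficacy derive from four-parameter logistic modelling of titration curves, with reads scaled between DMSO-only wells (0%) and doxorubicin hydrochloride (100% inhibition). Compounds spanned up to 46 uM over 48 h.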
Potency is the fitted concentration of half-maximal effect.

Cc1[nH]c(C=C2C(=O)Nc3ccc(S(=O)(=O)Cc4c(Cl)cccc4Cl)cc32)c(C)c1C(=O)N1CCC[C@H]1CN1CCCC1
active: Potency [5] 2.35 µM
inactive: Potency [1] | Potency [2] | Potency [3] | Potency [4]

COc1ccc(-c2coc3cc(O)cc(O)c3c2=O)cc1
active: Potency [9] 31.6 µM | Potency [10] 28.2 µM
inactive: Potency [1] | Potency [2] | Potency [6] | Potency [4] | Potency [7] | Potency [8]

C[C@@]12C[C@@]3(O)O[C@@H](O1)[C@]1(COC(=O)c4ccccc4)[C@@H]3C[C@@]12O[C@@H]1O[C@H](CO)[C@@H](O)[C@H](O)[C@@H]1O
inactive: Potency [1] | Potency [2] | Potency [6] | Potency [4] | Potency [5] | Potency [7]

CN[C@H](CC(C)C)C(=O)N[C@H]1C(=O)N[C@@H](CC(N)=O)C(=O)N[C@@H]2C(=O)N[C@H]3C(=O)N[C@H](C(=O)N[C@H](C(=O)O)c4cc(O)cc(O)c4-c4cc3ccc4O)[C@H](O)c3ccc(c(Cl)c3)Oc3cc2cc(c3O[C@@H]2O[C@H](CO)[C@@H](O)[C@H](O)[C@@H]2O[C@H]2C[C@](C)(N)[C@H](O)[C@H](C)O2)Oc2ccc(cc2Cl)[C@H]1O
inactive: Potency [1] | Potency [2] | Potency [3] | Potency [5] | Potency [7] | Potency [8]

Cc1ccc([C@@H]2O[C@H](CO)[C@@H](O)[C@H](O)[C@@H]2O)cc1Cc1ccc(-c2ccc(F)cc2)s1
inactive: Potency [1] | Potency [2] | Potency [5]

O=S(=O)(NCCNCC=Cc1ccc(Br)cc1)c1cccc2cnccc12
inactive: Potency [1] | Potency [2] | Potency [6] | Potency [4]

C[C@@H](O)[C@H]1C(=O)N2C(C(=O)OCOC(=O)C(C)(C)C)=C(SC3CN(C4=NCCS4)C3)[C@H](C)[C@H]12
inactive: Potency [1] | Potency [5]
active: Potency [2] 7.43 µM

N#CC(=Cc1ccc(O)c(O)c1)C(=O)NCc1ccccc1
inactive: Potency [1] | Potency [2]
active: Potency [7] 20.9 µM

COc1ccc(-c2c(-c3ccc(O)cc3O)n[nH]c2C)cc1
inactive: Potency [1] | Potency [2] | Potency [6] | activity (max response) [9] -14.3% | Potency [10]
active: Potency [7] 19.1 µM

C=C1C(=CC=C2CCC[C@]3(C)[C@@H]([C@H](C)C=C[C@H](C)C(C)C)CC[C@@H]23)C[C@@H](O)C[C@@H]1O
active: Potency [1] 16.6 µM | Potency [2] 20.9 µM | Potency [3] 8.33 µM | Potency [6] 14.8 µM | Potency [4] 9.35 µM
inactive: activity (max response) [9] -0.683% | Potency [10]

CC(=O)OCC(=O)[C@@]12N=C(C)O[C@H]1C[C@H]1[C@@H]3CCC4=CC(=O)C=C[C@]4(C)[C@@H]3[C@@H](O)C[C@@]12C
active: Potency [3] 4.18 µM | Potency [7] 23.5 µM | Potency [8] 20.9 µM
inactive: Potency [1] | Potency [2]

CC(=O)NCCC(=O)N[C@@H](CCC(N)=O)C(=O)N[C@@H](CO)C(=O)N[C@@H](CCC(N)=O)C(=O)N[C@@H](CCC(N)=O)C(=O)N[C@H](C(=O)N[C@@H](Cc1ccccc1)C(=O)N[C@]1(C)CCCCCCC=CCCC[C@@](C)(C(=O)N[C@@H](CCC(N)=O)C(=O)N[C@@H](CC(N)=O)C(N)=O)NC(=O)[C@H](CC(C)C)NC(=O)[C@H](CC(C)C)NC(=O)[C@@H](CCCNC(=N)N)NC(=O)[C@H](Cc2c[nH]c3ccccc23)NC(=O)[C@H](CC(C)C)NC(=O)[C@H](CC(N)=O)NC1=O)[C@H](C)O
active: Potency [8] 2.64 µM | Potency [9] 28.2 µM
inactive: Potency [1] | Potency [2] | Potency [6] | Potency [4]

O=c1c(-c2ccc(O)cc2)coc2cc(O)cc(O)c12
inactive: Potency [1] | Potency [2] | Potency [3] | Potency [4] | Potency [8] | Potency [10]

O=C(C=Cc1ccc(O)cc1)c1ccc(O)cc1O
inactive: Potency [1] | Potency [2]
active: Potency [6] 13.2 µM | Potency [4] 16.6 µM | Potency [7] 18.7 µM | Potency [8] 18.7 µM

O=C(c1ccc(C=Cc2n[nH]c3ccccc23)cc1)N1CCNCC1
active: Potency [1] 0.469 µM | Potency [2] 0.935 µM | Potency [3] 0.935 µM | Potency [4] 0.935 µM | Potency [7] 0.166 µM

CON=C(C(=O)N[C@@H]1C(=O)N2C(C(=O)O)=C(Cn3ccc(=N)n3CCO)CS[C@H]12)c1csc(N)n1
inactive: Potency [1] | Potency [2] | Potency [6] | Potency [4] | Potency [5] | Potency [7] | Potency [8]

COC1CCC(C(=O)c2ccc3nc4c(cc3c2)CCCO4)CC1 (stereo unspecified)
inactive: Potency [1] | Potency [3] | Potency [4] | Potency [5] | activity (max response) [9] 3.89% | Potency [10]
active: Potency [2] 18.7 µM | Potency [8] 3.32 µM

CC(=O)N1CCN(c2ccc(OCc3nn(C)c(C)c3-c3cccc4c(CCCOc5cccc6ccccc56)c(C(=O)O)n(Cc5cccnc5)c34)cc2)CC1
active: Potency [1] 1.66 µM | Potency [2] 2.64 µM | Potency [3] 10.5 µM | Potency [4] 10.5 µM
inactive: Potency [5] | Potency [8]

O=C1CN2Cc3c(ccc(Cl)c3Cl)N=C2N1
inactive: Potency [1] | Potency [2] | Potency [5] | activity (max response) [9] 2.15% | Potency [10]

CC1(C)OC2=C(C(=O)c3ccccc3C2=O)[C@H](NCc2ccccc2)[C@H]1O
active: Potency [1] 4.18 µM | Potency [2] 9.35 µM | Potency [6] 16.6 µM | Potency [5] 11.8 µM | Potency [7] 7.43 µM | Potency [8] 16.6 µM
